ADAM10 inh: inhibits human ADAM10 | recombinant ADAM10, EDANS/DABCYL FRET peptide cleavage, 3 h | inhibition, % at 7 µM | actives 0.62% (n = 370,000);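 active = inhibition above a per-campaign cutoff equal to the mean of compounds falling between control-based bounds plus 3 SD, cut at about 20% in these data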
ADAM17 inh: inhibitors of human ADAM17. P78536. recombinant ADAM17, EDANS/DABCYL FRET peptide cleavage. inhibition, % at 6.95 µM. actives 0.83% (n = 370,000). AID 720648;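 active = inhibition above the mean of compounds lying between control limits plus 3 SD, set per campaign, cut at about 8.5% in these data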
proKLK7 act: proKLK7 (human) activation, primary screen | P49862 | activation, % at 7 µM | purified proKLK7, EDANS-DABCYL substrate fluorescence; 100% is mature enzyme control, 0% vehicle | actives 0.9% (n = 370,000) | AID 652039;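 active = activation above the mean of all tested compounds plus 3 SD, computed per campaign excluding outliers beyond control limits, cut at about 13% in these data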
Target sequence (P49862 whole entry, looked up): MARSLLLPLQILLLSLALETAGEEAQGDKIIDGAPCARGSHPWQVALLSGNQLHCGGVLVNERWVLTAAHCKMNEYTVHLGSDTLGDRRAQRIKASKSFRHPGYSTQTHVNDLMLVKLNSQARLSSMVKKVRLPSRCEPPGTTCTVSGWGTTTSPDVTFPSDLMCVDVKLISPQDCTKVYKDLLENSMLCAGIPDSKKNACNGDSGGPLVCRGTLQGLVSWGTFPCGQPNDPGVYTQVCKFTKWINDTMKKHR
PLC-beta3 inh: PLC-beta3 (human) inhibition, primary screen; Q01970; Purified PLC-beta3, fluorogenic substrate, fluorescence; inhibition, % at 12.2 µM; actives 0.18% (n = 370,000); AID 720704; in the data active = inhibition above about 11%
PLC-gamma1 inh: inhibitors of human phospholipase C gamma1. P19174. purified PLC-gamma1, fluorogenic substrate, fluorescence. inhibition, % at 12.2 µM. actives 0.84% (n = 370,000). AID 720700; in the data active = inhibition above about 9.5%
ADAM10 confirm: human ADAM10 inhibition, confirmation; actives 1% (n = 2,100); ADAM10 QFRET peptide cleavage, EDANS fluorescence; shares compounds with ADAM10 inh; inhibition, % at 6.95 µM;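 active = inhibition above about 20% chosen separately for each screening run, limit read from the data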
ADAM17 counter: ADAM17 inhibition, counter-screen for ADAM10 exosite hits. shares compounds with ADAM10 inh. ADAM17 QFRET peptide cleavage, EDANS fluorescence. inhibition, % at 6.95 µM. actives 0.5% (n = 2,100). AID 743214;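 active = mean triplicate inhibition above the solvent-only control wells' mean plus 3 SD, cut at about 12% in these data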
Numbers stand for hits; n = inactive; x = no result shown. A selection: hits, their analogues and other compounds. The true share with any hit is near 2.9%.

SMILES	ADAM10 inh	ADAM17 inh	proKLK7 act	PLC-beta3 inh	PLC-gamma1 inh	ADAM10 confirm	ADAM17 counter
Cc1ccc(N(C(C)C(=O)Nc2cc(Cl)ccc2Oc2ccccc2)S(C)(=O)=O)cc1 (stereo not drawn)	22	n	n	n	n	n	n
O=[N+]([O-])c1ccccc1-c1nc(-c2ccc(Br)o2)no1	23	n	n	n	n	n	n
COc1cc(O)c2c(=O)c3c(O[C@H]4O[C@@H](CO)[C@H](O)[C@@H](O)[C@@H]4O)ccc(O)c3oc2c1	n	n	n	n	n	x	x
CCOc1ccc(OCCC(=O)OCC(=O)Nc2cc(S(=O)(=O)N3CCOCC3)ccc2C)cc1	68.3	n	n	n	n	n	n
Cc1c(Cl)cccc1NC(=O)CNC(=O)Cc1c[nH]c2ccccc12	33	n	n	n	n	n	n
CN1C(=O)Cc2cc(S(=O)(=O)Nc3ccc(N4CCOCC4)cc3)ccc21	28	n	n	n	n	n	n
Cc1c(NC2=NC3(CCCCC3)Cc3ccccc32)c(=O)n(-c2ccccc2)n1C	n	n	n	n	n	x	x
COc1ccccc1NC(=O)CSc1nnc(COc2ccc(Cl)cc2)n1Cc1ccco1	n	n	n	n	n	x	x
CC(C)C(C#CC1CC1)NCc1ccc2c(c1)OCO2 (stereo not drawn)	n	n	n	n	n	x	x
CCOC(=O)[C@@H](CCc1ccccc1)N[C@@H](C)C(=O)N1CCC[C@H]1C(=O)O	n	n	n	n	n	x	x
CC(C)CC(NS(=O)(=O)OCC(Cl)(Cl)Cl)c1ccccc1 (stereo not drawn)	20	n	n	n	n	n	n
COC(=O)c1cc(NC(=O)Nc2cccc(Cl)c2)ccc1Cl	20.2	n	n	n	n	n	n
N#CC1(NC(=O)CSc2nnc(Nc3ccccc3F)s2)CCCC1	n	n	n	n	n	x	x
CCOC(=O)c1c(NC(=O)C2C3C=CC(C3)C2C(=O)O)sc2c1CCC(CC)C2 (stereo not drawn)	n	n	n	n	n	x	x
CCOC(=O)C1(C(=O)OCC)Cc2c([nH]c3ccccc23)[C@]2(N1)C(=O)N(C)c1ccc(Br)cc12	25	12	n	n	10	n	n
CC(=O)Nc1ccc(SCC(=O)c2cc(C)n(-c3ccccc3F)c2C)cc1	n	n	n	n	n	x	x
NC(=O)[C@H]1CC2(CC(c3cccc(NC(=O)CC(c4ccccc4)c4ccccc4)c3)=NO2)CN1C(=O)c1ccccc1C(=O)c1ccccc1 (stereo partly drawn)	20.2	n	n	n	n	n	n
O=C(NC(Cc1c[nH]c2ccccc12)C(=O)O)c1cccs1 (stereo not drawn)	n	n	n	n	n	x	x
O=C(C1CC1)N1N=C(c2cccc(Br)c2)CC1(O)C(F)(F)F (stereo not drawn)	81.1	n	n	n	n	n	n
Nc1cccc2c1C(=O)N(C(=O)/C=C/c1cccc(Br)c1)C2=O	n	n	n	n	n	x	x
C[C@H](O)[C@@H]1CN2CCc3ccc(N4CCOCC4)cc3[C@@H]2C[C@@H]1N(C)C(=O)c1cccc(Cl)c1	n	n	n	n	n	x	x
Cc1cccc(-c2noc(CNC(=O)c3ccc4c(c3)OCO4)n2)c1	23	n	n	n	n	n	n
COc1ccc(S(=O)(=O)N2CCC(C(=O)N(CC(C)C)C3CCS(=O)(=O)C3)CC2)cc1OC (stereo not drawn)	n	n	n	n	n	x	x
COc1ccc(OC)c2c1C(=O)C(Cl)=C(Cl)C2=O	n	n	n	n	n	x	x
COC(=O)c1ccc(-c2cc3onc(-c4ccccc4)c3c(=O)n2C)cc1	71	n	n	n	n	25	n
SMILES	ADAM10 inh	ADAM17 inh	proKLK7 act	PLC-beta3 inh	PLC-gamma1 inh	ADAM10 confirm	ADAM17 counter
Cc1ccc(C)c(OCC(=O)Nc2ccc3c(c2)OCO3)c1C	20.5	n	n	n	11.6	n	n
CCOc1cccc(NC(=O)C2CC(=O)N(C)C(=Nc3cccc(F)c3)S2)c1 (stereo not drawn)	21	n	n	n	n	n	n
Cc1noc(C)c1C(=O)Nc1ccccc1N1CCOCC1	n	n	n	n	n	x	x
CC(=NNC(=S)Nc1ccccc1)c1ccccn1	26.0	13.4	n	n	n	47.5	42.6
Cc1cc(C)c(Cn2cnc(-c3ccc([N+](=O)[O-])cc3)c2)c(C)c1	29	n	n	n	n	n	n
O=C1C(=Cc2cn(-c3ccccc3)nc2-c2ccc(OCc3ccccc3F)cc2)SC(=S)N1CCS(=O)(=O)O	26	n	n	n	n	n	n
CC(=O)Nc1nc2nc(-c3ccccc3)cc(-c3ccccc3)n2n1	n	n	n	n	n	x	x
Clc1cccc(CN2CCN(c3ncc(Cc4ccccc4)cn3)CC2)c1Cl	n	n	n	n	n	x	x
O=C(C1=C[C@H](C2CC2)C[C@H](OCc2ccc(CO)cc2)O1)N1CCN(Cc2ccc3c(c2)OCO3)CC1	n	n	n	n	n	x	x
CN(CC(=O)NCc1ccc(F)cc1)CC(=O)Nc1ccc(Cl)c(C(F)(F)F)c1	23	n	n	n	n	n	n
Cc1ccc(-c2noc(CN(C(=O)C(c3ccccc3)c3ccccc3)C(C)C)n2)cc1	20.1	n	n	n	n	n	n
COc1ccc(Oc2c(-c3ccc(O)cc3O)n[nH]c2C)cc1	n	n	n	n	n	x	x
COc1ccccc1CCn1cnc(-c2cccc(F)c2)c1CC(C)C	n	n	n	n	n	x	x
CCCN1CCS(=O)(=O)N(Cc2cn(Cc3ccc(OC)cc3)nn2)C(C(=O)OC)C1 (stereo not drawn)	n	n	n	n	n	x	x
CCN(CC)S(=O)(=O)c1cccc(NC(=O)COc2ccc(F)cc2Br)c1	20.6	n	n	n	n	n	n
COc1cccc(Cn2cnc(-c3ccccc3OC)c2C2CC2)c1	n	n	n	n	n	x	x
O=C(Nc1ccc(Oc2ccc(NC(=O)c3ccco3)c(NC(=O)c3ccco3)c2)cc1)c1ccco1	n	n	n	n	n	x	x
Cc1ccc(S(=O)(=O)c2ccc(NC(=O)c3c(F)cccc3F)cc2)cc1	24	n	n	n	n	n	n
Nc1c(-c2ccccc2)c(CSc2nc3ccccc3[nH]2)nn1-c1ccc(Cl)cc1	28.5	n	n	n	12.4	n	n
COC(=O)c1ccc(NCc2c(O)ccc(O)c2Br)cc1Cl	41	17	n	n	9.8	n	n
CCOC(=O)N1CCN(C(=O)C[C@H]2C(=O)N(CCCOC)C3=CCCC[C@@]32C(=O)OCC)CC1	n	n	n	n	n	x	x
C[C@@H](c1ccccc1)N1C[C@@H](COCc2ccccc2)Oc2cc(N3CCC[C@H]3C(N)=O)ccc2S1(=O)=O	21.8	n	n	n	n	n	n

Screening results deposited in PubChem by The Scripps Research Institute Molecular Screening Center.
